Here are results for five compounds from PubChem BioAssay (EPA / NIEHS).

Molecules are shown by their SMILES. Records with an inconclusive call do not appear. The source made the active and inactive calls. Rule for the calls, unless noted: active = hit-call score of the fitted dose curve at least 0.9, where 1 is the maximum; inactive = score below 0.9.

Experiment [1] concerns the target Paired box protein Pax-6 (Homo sapiens) (UniProt P26367). The experiment in a line: ATG_Pax6_CIS: Attagene CIS-FACTORIAL HepG2 Assay for human Paired Box 6 (PAX6) (AID 2282956). To be noted: HepG2 CIS-FACTORIAL PAX6 reporter transcription, RNA readout; actives raise or lower the signal. Summed up: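 DMSO-referenced bidirectional fits of reporter mRNA fluorescence; HepG2 with transient cis-promoter MRTUs, 24 h post-dose, RT-PCR plus capillary electrophoresis detection.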

Experiment [2] can be described thus: ATG_PXRE_CIS: Attagene CIS-FACTORIAL HepG2 Assay for human Pregnane X Receptor Element (PXRE) (AID 2282957). To be noted: HepG2 Attagene CIS-FACTORIAL PXRE reporter, mRNA; actives raise or lower the signal. Summed up:
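Bidirectional activity, baselined to DMSO, derived from reporter mRNA fluorescence (RT-PCR plus capillary electrophoresis) in HepG2 cells bearing cis-promoter reporter units, 24 h exposure.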

Experiment [3] in a line: ATG_PPRE_CIS: Attagene CIS-FACTORIAL HepG2 Assay for human Peroxisome Proliferator-activated Response Element (PPRE) (AID 2282958). To be noted: HepG2 PPRE cis-element reporter, Attagene transcription factor profiling; actives raise or lower the signal. Summed up:
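Read-out: fluorescent reporter mRNA fragments resolved by capillary electrophoresis after RT-PCR. HepG2 cells carried transiently transfected PPRE-driven cis reporter constructs and were dosed for 24 h; gain or loss of signal fitted relative to DMSO.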

Experiment [4] can be described thus: ATG_RORE_CIS: Attagene CIS-FACTORIAL HepG2 Assay for human RAR-related Orphan Receptor Element (RORE) (AID 2282959). The settings on record: HepG2 Attagene cis-factorial RORE reporter, mRNA; actives raise or lower the signal. In a few lines: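 Readout: fluorescent reporter mRNA by RT-PCR plus capillary electrophoresis, 24 h after dosing transfected HepG2 cells. Endogenous transcription factor activity on a cis promoter element is measured. Gain or loss of signal fitted against DMSO.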

A short description of experiment [5]: ATG_Sox_CIS: Attagene CIS-FACTORIAL HepG2 Assay for human SRY-box transcription factor (SOX) (AID 2282960). To be noted: HepG2 Attagene cis-factorial SOX reporter, mRNA; actives raise or lower the signal. Summed up:
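Read-out: fluorescent RT-PCR products of SOX1-linked reporter transcripts resolved by capillary electrophoresis, fitted bidirectionally against DMSO. Transiently transfected HepG2 cells, 24 h after chemical exposure, endogenous transcription factor activity.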

Experiment [6] addresses Transcription factor Sp1 (Homo sapiens) (UniProt P08047). Put plainly: ATG_Sp1_CIS: Attagene CIS-FACTORIAL HepG2 Assay for human Specificity Protein 1 (Sp1) (AID 2282961). To be noted: HepG2 Sp1 cis-reporter transcription, actives raise or lower the signal. In a few lines: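 Read-out: fluorescence of 6-FAM-labeled, HpaI-digested RT-PCR products separated by capillary electrophoresis. HepG2 cells carried transfected cis-element reporter units and were exposed to chemicals for 24 h; gain or loss of signal fitted relative to DMSO.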

Experiment [7] can be described thus: ATG_SREBP_CIS: Attagene CIS-FACTORIAL HepG2 Assay for human Sterol Regulatory Element Binding (SREBP) (AID 2282962). The settings on record: HepG2 Attagene cis-factorial SREBP reporter, mRNA; actives raise or lower the signal. Summed up:
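In this cis-format assay, HepG2 liver cells express reporters controlled by promoter elements responsive to native transcription factors. Exposure lasts 24 h; reporter mRNA fluorescence from capillary electrophoresis gives the signal, fitted bidirectionally against DMSO.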

Experiment [8] addresses Signal transducer and activator of transcription 3 (Homo sapiens) (UniProt P40763). The experiment in a line: ATG_STAT3_CIS: Attagene CIS-FACTORIAL HepG2 Assay for human Signal Transducer and Activator of Transcription 3 (STAT3) (AID 2282963). The settings on record: HepG2, Attagene cis-factorial STAT3 reporter transcription; actives raise or lower the signal. Summed up: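 HepG2, MRTU-transfected, 24 h dosing. RNA → RT → PCR → FAM label → HpaI → CE. Bidirectional fit vs DMSO.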

A short description of experiment [9]: ATG_TA_CIS: Attagene CIS-FACTORIAL HepG2 Assay for human TA Basal Promoter (AID 2282964). The settings on record: HepG2 Attagene CIS-factorial TA basal promoter reporter; actives raise or lower the signal. Summed up:
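HepG2 cells transiently transfected with multiplexed cis-promoter reporter units, dosed 24 h. Reporter mRNA measured by RT-PCR, 6-FAM labelling, HpaI digestion and capillary electrophoresis; bidirectional fit versus DMSO baseline, serving as background control.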

Experiment [10] in a line: ATG_TAL_CIS: Attagene CIS-FACTORIAL HepG2 Assay for human TAL Basal Promoter (AID 2282966).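 Note: background control endpoint measuring basal TAL promoter reporter mRNA not a specific factor.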 To be noted: HepG2 Attagene cis-factorial TAL promoter reporter; actives raise or lower the signal. Summed up: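 Human hepatoma HepG2 cells, transfected with promoter-regulated reporter units, were treated 24 h. Reporter transcript levels, measured through RT-PCR and capillary electrophoresis, were fitted for gain or loss relative to DMSO.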

Experiment [11] can be described thus: ATG_TGFb_CIS: Attagene CIS-FACTORIAL HepG2 Assay for human Transforming Growth Factor (TGF) (AID 2282967). To be noted: HepG2 Attagene CIS TGFb reporter, mRNA transcription; actives raise or lower the signal. Summed up:
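HepG2 cells transiently transfected with cis-promoter-driven multiplexed reporter units; 24 h compound exposure. Reporter mRNA measured by RT-PCR, 6-FAM labeling, HpaI digestion and capillary electrophoresis; bidirectional fit versus DMSO baseline.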

For experiment [12], the target named is Estrogen receptor (Homo sapiens) (UniProt P03372). Put plainly: ATG_ERa_TRANS: Attagene TRANS-FACTORIAL HepG2 Assay for human Estrogen Receptor alpha (ERa) (AID 2282970; active = hit-call score of the fitted dose curve at least 0.9, where 1 is the maximum). The settings on record: HepG2 Attagene TRANS ERa GAL4 reporter, mRNA. In a few lines: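 Signal derives from fluorescence of labelled reporter PCR fragments separated by capillary electrophoresis. HepG2 cells transiently carrying multiple GAL4-UAS reporter units were treated 24 hours, and induction above DMSO baseline was fitted as activity.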
Sequence of Estrogen receptor (Homo sapiens) (P03372 whole entry, looked up, the tested form may be a part): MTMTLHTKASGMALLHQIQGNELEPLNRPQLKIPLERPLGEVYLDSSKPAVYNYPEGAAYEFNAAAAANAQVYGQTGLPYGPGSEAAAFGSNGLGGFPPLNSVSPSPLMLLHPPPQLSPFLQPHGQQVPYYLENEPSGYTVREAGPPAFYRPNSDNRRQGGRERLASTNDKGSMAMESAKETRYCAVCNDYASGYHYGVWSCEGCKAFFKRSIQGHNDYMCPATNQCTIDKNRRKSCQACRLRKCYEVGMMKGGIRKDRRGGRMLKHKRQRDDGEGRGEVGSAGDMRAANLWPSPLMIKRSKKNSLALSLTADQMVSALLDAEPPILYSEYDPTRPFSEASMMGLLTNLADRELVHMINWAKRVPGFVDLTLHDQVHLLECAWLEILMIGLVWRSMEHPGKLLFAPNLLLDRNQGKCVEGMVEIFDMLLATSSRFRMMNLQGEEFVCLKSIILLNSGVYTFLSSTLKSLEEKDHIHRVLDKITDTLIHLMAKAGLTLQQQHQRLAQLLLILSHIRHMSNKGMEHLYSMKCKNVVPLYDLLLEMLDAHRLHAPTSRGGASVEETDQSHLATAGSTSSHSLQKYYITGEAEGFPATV

The target in experiment [13] is X-box-binding protein 1 (Homo sapiens) (UniProt P17861). The experiment in a line: ATG_Xbp1_CIS: Attagene CIS-FACTORIAL HepG2 Assay for human X-box Binding Protein 1 (XBP1) (AID 2282972). To be noted: HepG2 XBP1 cis-element reporter, Attagene multiplex; actives raise or lower the signal. Summed up: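 Changes in reporter transcript abundance, read by RT-PCR and capillary electrophoresis, reflect endogenous transcription factor activity. Transfected HepG2 cells received compound for 24 hours; DMSO defined baseline for bidirectional analysis.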
Sequence of X-box-binding protein 1 (Homo sapiens) (P17861 whole entry, looked up): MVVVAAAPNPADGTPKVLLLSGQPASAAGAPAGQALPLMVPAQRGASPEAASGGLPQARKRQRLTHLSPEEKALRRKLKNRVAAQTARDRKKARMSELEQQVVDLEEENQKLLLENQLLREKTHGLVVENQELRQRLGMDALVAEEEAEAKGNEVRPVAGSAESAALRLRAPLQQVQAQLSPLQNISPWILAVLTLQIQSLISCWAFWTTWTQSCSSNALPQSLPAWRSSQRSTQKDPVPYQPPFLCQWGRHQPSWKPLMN

Experiment [14] is described as follows: ATG_M_19_TRANS: Attagene TRANS-FACTORIAL HepG2 Assay for M19 Transcription Factor (Internal Marker) (AID 2282974; active = hit-call score of the fitted dose curve at least 0.9, where 1 is the maximum). The settings on record: HepG2 Attagene TRANS-FACTORIAL M19 internal marker reporter. In a few lines: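 24 h chemical exposure of transiently transfected HepG2 (MRTU library). RNA → oligo(dT) RT → PCR → 6-FAM labelling → HpaI cut → CE fluorescence. Positive-direction fit vs DMSO baseline; background internal-marker readout.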

Experiment [15] is described as follows: ATG_GAL4_TRANS: Attagene TRANS-FACTORIAL HepG2 Assay for GAL4 (Internal Marker) (AID 2282976; active = hit-call score of the fitted dose curve at least 0.9, where 1 is the maximum). The settings on record: HepG2 Attagene TRANS GAL4 internal marker reporter. Summed up:
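Liver HepG2 line bearing multiplexed GAL4-UAS reporter constructs; 24 h chemical treatment. Transcripts were quantified as fluorescent fragments on capillary electrophoresis after RT-PCR and HpaI cut, with activity fitted upward from DMSO.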

A short description of experiment [16]: ATG_TCF_b_cat_CIS: Attagene CIS-FACTORIAL HepG2 Assay for human T-Cell-Factor with beta-catenin (TCF/b-cat) (AID 2282965). To be noted: HepG2 TCF/beta-catenin cis-reporter transcription, actives raise or lower the signal. In a few lines: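 HepG2 cells transiently transfected with multiple cis-promoter-regulated reporter transcription units, so endogenous transcription factor activity is measured. Reporter mRNA read 24 hours after dosing by RT-PCR, fluorescent labelling and capillary electrophoresis; bidirectional fitting against DMSO.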

Experiment [17] can be described thus: ATG_VDRE_CIS: Attagene CIS-FACTORIAL HepG2 Assay for human Vitamin D Receptor Element (VDRE) (AID 2282968). The settings on record: HepG2 VDRE cis-reporter transcription, actives raise or lower the signal. Summed up:
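Steps: transfect HepG2 with multiple reporter transcription units; dose chemicals 24 h; isolate RNA; RT-PCR; label with 6-FAM primer extension; HpaI digest; capillary electrophoresis. Curves fitted both directions against DMSO.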

Experiment [18] concerns the target Nuclear receptor subfamily 1 group I member 3 (Homo sapiens) (UniProt Q14994). The experiment in a line: ATG_CAR_TRANS: Attagene TRANS-FACTORIAL HepG2 Assay for human Constitutive Androstane Receptor (CAR) (AID 2282969; active = hit-call score of the fitted dose curve at least 0.9, where 1 is the maximum;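 note: activators raise reporter mRNA above DMSO so AC50 marks induction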). To be noted: HepG2 Attagene TRANS-FACTORIAL CAR reporter. Summed up: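 Steps: transient transfection of HepG2 with multiple GAL4-UAS reporter units; 24 h compound incubation; RNA isolation, RT-PCR, 6-FAM primer extension, HpaI digest; capillary electrophoresis. Gain-of-signal relative to DMSO negative control.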

In experiment [19] the target is Steroid hormone receptor ERR1 (Homo sapiens) (UniProt P11474). The experiment in a line: ATG_ERRa_TRANS: Attagene TRANS-FACTORIAL HepG2 Assay for human Estrogen-Related Receptor alpha (ERRa) (AID 2282971; active = hit-call score of the fitted dose curve at least 0.9, where 1 is the maximum). The settings on record: HepG2 Attagene TRANS reporter, ERRa transactivation. Summed up: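 Signal gain relative to DMSO for an ERRa-Gal4 chimeric receptor, read as reporter mRNA by RT-PCR/capillary electrophoresis. Human HepG2 liver cells, transient multiplex reporter transfection, 24 h chemical exposure.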
Sequence of Steroid hormone receptor ERR1 (Homo sapiens) (P11474 whole entry, looked up, the tested form may be a part): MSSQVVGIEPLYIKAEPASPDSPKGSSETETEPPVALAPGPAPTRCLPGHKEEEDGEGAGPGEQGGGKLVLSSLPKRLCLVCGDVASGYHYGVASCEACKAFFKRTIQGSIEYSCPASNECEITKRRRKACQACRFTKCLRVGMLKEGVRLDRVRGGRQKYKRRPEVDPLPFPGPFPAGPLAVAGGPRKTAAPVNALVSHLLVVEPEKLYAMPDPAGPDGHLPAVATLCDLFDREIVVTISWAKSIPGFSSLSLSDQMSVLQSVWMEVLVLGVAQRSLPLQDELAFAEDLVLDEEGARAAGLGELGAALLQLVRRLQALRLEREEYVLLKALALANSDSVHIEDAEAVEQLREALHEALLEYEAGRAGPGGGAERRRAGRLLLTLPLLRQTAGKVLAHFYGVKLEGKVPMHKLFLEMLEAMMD

Experiment [20] concerns the target Estrogen-related receptor gamma (Homo sapiens) (UniProt P62508). The experiment in a line: ATG_ERRg_TRANS: Attagene TRANS-FACTORIAL HepG2 Assay for human Estrogen-Related Receptor gamma (ERRg) (AID 2282977; active = hit-call score of the fitted dose curve at least 0.9, where 1 is the maximum;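 note: hits increase reporter signal over DMSO so potencies reflect activators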). To be noted: HepG2 Attagene TRANS reporter, ERRg transactivation. Summed up:
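Exogenous NR-Gal4 chimera activity measured as reporter transcript induction after 24 h in transiently transfected HepG2 cells. RNA reverse-transcribed, PCR-amplified, 6-FAM-labelled and resolved by capillary electrophoresis; increase over DMSO baseline.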

Sequence of Paired box protein Pax-6 (Homo sapiens) (P26367 whole entry, looked up): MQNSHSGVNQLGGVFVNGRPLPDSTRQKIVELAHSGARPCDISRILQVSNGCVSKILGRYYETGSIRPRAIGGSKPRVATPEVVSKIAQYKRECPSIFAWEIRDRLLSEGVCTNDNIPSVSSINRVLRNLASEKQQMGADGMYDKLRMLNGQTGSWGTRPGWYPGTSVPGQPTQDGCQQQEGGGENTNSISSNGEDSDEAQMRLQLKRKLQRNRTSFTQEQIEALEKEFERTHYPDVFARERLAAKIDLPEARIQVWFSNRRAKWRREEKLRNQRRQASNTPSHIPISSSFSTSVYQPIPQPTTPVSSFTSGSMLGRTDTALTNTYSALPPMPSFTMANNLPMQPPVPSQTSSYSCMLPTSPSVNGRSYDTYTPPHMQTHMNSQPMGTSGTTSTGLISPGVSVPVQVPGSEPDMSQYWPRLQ
Sequence of Signal transducer and activator of transcription 3 (Homo sapiens) (P40763 whole entry, looked up): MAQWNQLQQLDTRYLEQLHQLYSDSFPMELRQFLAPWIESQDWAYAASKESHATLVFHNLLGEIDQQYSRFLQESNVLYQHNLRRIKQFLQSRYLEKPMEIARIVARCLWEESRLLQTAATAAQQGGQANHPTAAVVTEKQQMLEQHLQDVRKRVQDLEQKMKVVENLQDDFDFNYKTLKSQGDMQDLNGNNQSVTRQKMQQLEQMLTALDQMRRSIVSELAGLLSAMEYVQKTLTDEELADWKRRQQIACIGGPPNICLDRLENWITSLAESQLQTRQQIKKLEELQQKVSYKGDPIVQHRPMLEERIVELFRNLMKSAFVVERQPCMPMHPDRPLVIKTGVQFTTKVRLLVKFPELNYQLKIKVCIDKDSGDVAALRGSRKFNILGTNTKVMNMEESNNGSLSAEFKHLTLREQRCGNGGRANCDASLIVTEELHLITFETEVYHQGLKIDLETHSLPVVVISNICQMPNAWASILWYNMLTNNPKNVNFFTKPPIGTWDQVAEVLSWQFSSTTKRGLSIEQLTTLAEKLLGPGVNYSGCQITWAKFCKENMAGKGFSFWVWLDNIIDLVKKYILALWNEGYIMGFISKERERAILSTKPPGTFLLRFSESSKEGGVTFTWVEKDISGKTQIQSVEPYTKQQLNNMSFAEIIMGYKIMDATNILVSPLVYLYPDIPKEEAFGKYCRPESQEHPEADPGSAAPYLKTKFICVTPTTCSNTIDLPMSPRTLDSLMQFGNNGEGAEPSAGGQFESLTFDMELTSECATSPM
Sequence of Transcription factor Sp1 (Homo sapiens) (P08047 whole entry, looked up): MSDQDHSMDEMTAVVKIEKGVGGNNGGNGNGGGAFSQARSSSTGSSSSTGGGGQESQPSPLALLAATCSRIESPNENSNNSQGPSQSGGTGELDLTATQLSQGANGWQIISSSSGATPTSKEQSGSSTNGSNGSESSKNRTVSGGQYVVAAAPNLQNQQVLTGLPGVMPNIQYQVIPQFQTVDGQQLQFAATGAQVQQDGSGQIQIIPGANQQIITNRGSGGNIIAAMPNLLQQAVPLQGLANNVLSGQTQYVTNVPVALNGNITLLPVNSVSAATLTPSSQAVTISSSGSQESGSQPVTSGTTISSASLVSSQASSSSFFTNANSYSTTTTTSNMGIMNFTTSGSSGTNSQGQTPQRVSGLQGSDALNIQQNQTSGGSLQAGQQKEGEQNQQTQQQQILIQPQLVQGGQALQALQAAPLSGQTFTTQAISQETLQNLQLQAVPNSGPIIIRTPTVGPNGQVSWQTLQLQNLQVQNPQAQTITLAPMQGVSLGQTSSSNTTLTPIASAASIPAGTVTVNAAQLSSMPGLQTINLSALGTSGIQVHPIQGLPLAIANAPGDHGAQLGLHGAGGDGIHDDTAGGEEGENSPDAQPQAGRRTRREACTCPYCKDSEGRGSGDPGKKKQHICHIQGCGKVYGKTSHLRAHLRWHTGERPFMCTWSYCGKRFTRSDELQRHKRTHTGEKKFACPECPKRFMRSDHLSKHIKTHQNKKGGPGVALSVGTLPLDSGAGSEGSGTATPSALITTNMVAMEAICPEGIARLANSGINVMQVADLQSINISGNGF
Sequence of Estrogen-related receptor gamma (Homo sapiens) (P62508 whole entry, looked up, the tested form may be a part): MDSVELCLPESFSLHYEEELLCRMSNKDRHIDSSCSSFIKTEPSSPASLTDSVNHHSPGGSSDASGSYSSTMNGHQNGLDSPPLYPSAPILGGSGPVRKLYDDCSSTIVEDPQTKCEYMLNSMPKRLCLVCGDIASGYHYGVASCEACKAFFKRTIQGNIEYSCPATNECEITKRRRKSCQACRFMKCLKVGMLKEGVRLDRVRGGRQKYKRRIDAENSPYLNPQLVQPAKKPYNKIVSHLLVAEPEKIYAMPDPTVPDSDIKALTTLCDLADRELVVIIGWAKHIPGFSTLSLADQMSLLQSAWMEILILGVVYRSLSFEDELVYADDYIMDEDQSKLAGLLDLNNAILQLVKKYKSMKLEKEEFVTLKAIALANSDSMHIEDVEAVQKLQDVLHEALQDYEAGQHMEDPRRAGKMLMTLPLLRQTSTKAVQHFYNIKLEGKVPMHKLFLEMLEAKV
Sequence of Nuclear receptor subfamily 1 group I member 3 (Homo sapiens) (Q14994 whole entry, looked up, the tested form may be a part): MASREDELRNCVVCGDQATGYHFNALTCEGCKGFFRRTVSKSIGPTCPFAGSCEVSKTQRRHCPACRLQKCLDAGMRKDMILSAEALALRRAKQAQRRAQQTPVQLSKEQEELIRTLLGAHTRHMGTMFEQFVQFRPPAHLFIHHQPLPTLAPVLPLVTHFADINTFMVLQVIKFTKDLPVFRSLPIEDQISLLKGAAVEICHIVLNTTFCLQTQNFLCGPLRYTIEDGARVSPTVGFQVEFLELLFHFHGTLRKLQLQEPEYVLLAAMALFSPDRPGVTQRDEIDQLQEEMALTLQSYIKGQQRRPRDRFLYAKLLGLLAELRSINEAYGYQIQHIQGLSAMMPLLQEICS

Usually AC50 stands for the midpoint of the concentration-response curve, whichever way the signal moves. For the compound `CCCCCCCCCCCCCCCC(=O)OCC`, the compound was classed as inactive in experiment [1], in experiment [3], in experiment [4], in experiment [5], in experiment [6] and in experiment [7]. Besides, the outcome in experiment [8], in experiment [9], in experiment [10], in experiment [11], in experiment [12] and in experiment [13] was inactive. Also, the compound was called inactive in experiment [14] and in experiment [15]. The concentration at half-maximal activity (AC50) in [2] is 31.1 µM (active).

Consider `CC(=O)c1ccc[nH]1`, for which the compound was classed as inactive in [1], in experiment [2], in experiment [3], in experiment [4], in [5] and in [6]. Further, the compound was classed as inactive in experiment [7], in experiment [8], in experiment [9], in [16], in experiment [11] and in experiment [12]. The compound was called inactive in [13], in [14] and in [15].

As to `CCCCC(CC)COC(=O)c1ccccc1` (stereo not drawn), the compound was called inactive in [1], in experiment [3], in experiment [4], in experiment [5], in experiment [6] and in experiment [7]. For the same compound, the outcome in experiment [8], in experiment [9], in experiment [16], in [17], in experiment [18] and in experiment [13] was inactive. Further, in experiment [14], the outcome was inactive. Also, the concentration at half-maximal activity (AC50) was 27.6 µM (active) in [2] and 34.6 µM (active) in experiment [12].

Regarding `C/C=C\C/C=C/CCCCCCCCOC(C)=O`, the AC50 was 100 µM (active) in experiment [1]; 26.2 µM (active) in experiment [2]; 74.8 µM (active) in experiment [16]; 30.1 µM (active) in [17]; 100 µM (active) in [13]. The outcome in [3], in [4], in experiment [5], in [6], in experiment [7] and in [8] was inactive. The compound was called inactive in experiment [10], in [11], in experiment [19] and in experiment [20].

With `C[Si](C)(CCCN)O[Si](C)(C)CCCN`, the compound was classed as inactive in experiment [1], in experiment [2], in [3], in experiment [4], in experiment [5] and in [6]. The result in experiment [8], in [9], in experiment [16], in experiment [11], in experiment [13] and in [15] was inactive. Moreover, in [7], the AC50 was 54.5 µM (active).
